Rows were chosen to be rich in hits. Some 3.9% of all compounds tested hit in one or more screens of this group.
CCHF vOTU inh – CCHFV vOTU protease inhibition. Pep-AMC fluorescence. AID 651958. 370,000 tested, 0.55% active. inhibition, % at 11.5 µM; in the data active = inhibition above about 30%; note: 0% = vehicle wells with enzyme and 100% = no enzyme wells
BoNT-A LC inh2 – inhibitors of Botulinum neurotoxin A light chain protease; multiplex microsphere protease substrate cleavage, flow cytometry; inhibition, % at 10 µM; 360,000 tested, 0.17% active; note: plate controls were buffer without enzyme for full effect and enzyme alone for no effect
3CLpro inhibitor – SARS-CoV 3CLpro protease inhibition; inhibition, % at 6 µM; AID 1706; P0C6X7; recombinant SARS-CoV 3CLpro, quenched FRET peptide cleavage; 290,000 tested, 0.14% active; in the data active = inhibition above about 12%
BoNT F protease – blocks Botulinum neurotoxin F light chain protease; Multiplex microsphere protease cleavage assay, flow cytometry; inhibition, % at 10 µM; 360,000 tested, 0.22% active; AID 588497; in the data active = inhibition above about 35%, passing the limit was not always enough; inconclusive = no clear call, values can overlap the other calls; note: plate controls were buffer without enzyme for full effect and enzyme alone for no effect
Bead autofluor – counter-screen for toxin protease inhibitors: compound fluorescence; fluorescence intensity (no concentration beside the values); compound autofluorescence counterscreen, microsphere flow cytometry; hits give high values; 360,000 tested, 3.1% active; AID 624483; in the data active = fluorescence intensity above about 16000; inconclusive = no clear call, values can overlap the other calls
Anthrax LF inh2 – blocks Bacillus anthracis lethal factor protease; multiplex microsphere protease cleavage assay, LF; inhibition, % at 10 µM; 360,000 tested, 0.12% active; AID 588501; note: plate controls were buffer without enzyme for full effect and enzyme alone for no effect
Numbers without * were called inactive; u = inconclusive; x = not tested or not shown. Cut-off read from the data, not from the text of the source, unless noted: active = inhibition above about 30%; inconclusive = no clear call, values can overlap the other calls; inactive = below that.

SMILES	CCHF vOTU inh	BoNT-A LC inh2	3CLpro inhibitor	BoNT F protease	Bead autofluor	Anthrax LF inh2
CCOC(=O)C1=C(CSCC(=O)OC)NC(=O)NC1c1cc(C)ccc1C (stereo unspecified)	4.1	1.6	-0.2	2.1	22020*	-8.7
CCOc1ccc2c(c1)n(CO)c(=S)n2CO	-2.9	u	7.2	1.7	22336*	-3.5
Cc1ccc(S(=O)(=O)N2CCCN(S(=O)(=O)c3ccc4c(c3)OCCO4)CC2)cc1	-11.5	-11.1	0.6	-15.4	26607*	-6.7
O=S(=O)(N/N=C/c1ccc2c(c1)OCCO2)c1ccccc1	4.3	-0.1	1.2	0.7	22257*	-0.8
Cc1nnc(-c2cccc(Br)c2)c2cn(-c3ccccc3Cl)nc12	0.1	1.8	4.0	14.2	26146*	-13.6
N#C[C@@H]1N[C@H](CO)[C@@H]1c1ccccc1	-3.8	x	x	x	x	x
CC(C)C(O)P(=O)(OCc1ccccc1)c1ccc(N(C)C)cc1 (stereo unspecified)	-1.8	-2.3	-2.3	-3.2	20468*	-4.2
COCCCn1c(Cc2ccccc2)nnc1SCC(=O)N1CCCCC1	-5.8	-1.5	3.7	-2.3	22748*	0.5
N#Cc1c(N)nc2c(c1-c1ccncc1)CCCCCC2	-4.6	-1.4	-0.7	-2.4	23466*	-3.0
CSCCC(NC(=O)c1cncc(Br)c1)C(=O)O (stereo unspecified)	-2.8	7.8	-7.4	7.1	20225*	-6.4
CCN1CCN(c2cc(N3CCN(C(=O)c4ccco4)CC3)c3c4c(onc24)-c2ccccc2C3=O)CC1	x	3.1	-2.6	-63.8	2890	-18.2
COc1ccc(/C=C2\C(=O)NCC(=O)N2Cc2ccccc2)cc1	16.1	-0.6	3.4	4.6	u	-11.5
CSc1nnc2c(n1)OC(C)=Nc1ccccc1-2	-10.4	0.3	-5.9	-8.1	11553	-7.6
CC(=O)c1cc(NC(=O)c2ccc(Cl)cc2)c(=O)oc1/C=C/N(C)C	0.2	u	4.9	1.3	25493*	1.5
O=C1CC(N2CCC(c3nc4ccccc4s3)CC2)C(=O)N1Cc1ccccc1 (stereo unspecified)	1.6	-1.3	-1.4	-2.3	23583*	-5.2
Cc1ccnc(NS(=O)(=O)c2ccc(NC(=O)Cc3cccs3)cc2)n1	x	u	0.1	-1.7	21122*	-1.4
Cc1c(C(=O)N2CCN(CCc3ccccc3)CC2)oc2ccccc12	3.3	0.5	0.6	-4.3	24130*	-3.2
O=C(CSCc1ccc(F)cc1)N1CCN(c2ccccc2)CC1	5.3	-4.8	2.8	-3.3	23909*	-1.1
COc1ccc(C(=O)NC(Cc2c[nH]c3ccccc23)C(=O)O)cc1 (stereo unspecified)	-5.6	-1.1	0.6	u	4011	-3.2
Cc1ccc(NC(=O)CSc2nc3ccccc3c3nc4ccccc4n23)cc1	-9.2	0.4	3.7	1.2	19179*	-0.3
COc1cccc(CNC(=O)CCCN2C(=O)COc3ccc(C)cc32)c1OC	-6.2	x	x	x	x	x
CCCCCCCCN1C(=O)[C@@H](CC(=O)NCCc2ccccc2OC)C[C@@]2(C(=O)OC)C1=C[C@H](C(C)(C)C)O[C@@H]2C	6.9	x	x	x	x	x
CCc1ccc(/C=N\n2cnnc2)cc1	-6.0	5.6	-3.6	45.4*	3657	u
CCN1C(=O)CSc2ccc(C(=O)NCc3ccco3)cc21	-2.2	1.5	-0.8	4.3	16140*	-0.5
O=C(NCc1ccco1)c1cc(-c2ccc(Cl)cc2)on1	-15.0	0.8	-0.5	1.2	22771*	-1.3
SMILES	CCHF vOTU inh	BoNT-A LC inh2	3CLpro inhibitor	BoNT F protease	Bead autofluor	Anthrax LF inh2
Cc1cccc(Cn2cc(COC(=O)N3CCOCC3)nn2)c1	-5.1	x	x	x	x	x
O=C(Cc1cccs1)NC1CCCCN(Cc2cccc(Cl)c2)C1=O (stereo unspecified)	7.9	x	x	x	x	x
O=C(CC(c1ccco1)S(=O)(=O)c1ccccc1)c1ccc(F)cc1 (stereo unspecified)	9.8	2.7	-2.7	3.6	22035*	-3.8
COc1ccccc1N1CCN(S(=O)(=O)c2ccc(Br)s2)CC1	-1.7	1.6	-0.1	-1.5	22653*	-2.8
NC(=O)c1nsc(C(=O)N(Cc2ccc(F)cc2)C(C(=O)NC2CCCC2)c2ccco2)c1N (stereo unspecified)	-1.7	3.7	-6.4	8.9	3733	-0.2
O=C(Nc1ccccc1)N1CCc2ccccc21	-3.2	0.6	-7.1	1.1	3179	-1.7
O=C(NCCc1ccccc1Cl)[C@@H]1CCCN1C(=O)[C@@H](NS(=O)(=O)c1ccc(F)cc1F)c1ccccc1	8.5	x	x	x	x	x
Cc1nnc(NC(=O)Cc2ccc(OCc3c(C)noc3C)cc2)s1	-1.3	-2.3	-3.3	-5.4	17361*	0.3
COc1ccc(/C=C2\CC3(OC(=O)c4ccc(F)cc4)CCCN2C3)cc1 (stereo unspecified)	9.7	x	x	x	x	x
O=[N+]([O-])c1ccc(OC[C@@H](O)CN2CCC(C(O)(c3ccccc3)c3ccccc3)CC2)c(Cl)c1	9.4	x	x	x	x	x
Cc1ccc(N(C)c2nc(N)nc(N)c2N=O)cc1	60.7*	x	x	x	x	x
O=C(CN1C(=O)c2ccccc2S1(=O)=O)N1CCCCC1	1.6	-3.2	2.2	-7.1	3004	19.5
O=C(Nc1nc(-c2ccccc2Cl)cs1)c1cccnc1	-0.6	-0.1	-2.2	1.1	20683*	0.0
COC(=O)[C@]12C[C@H](CC(=O)N3CCC(c4ccccc4)CC3)C(=O)N(Cc3ccccc3)C1=C[C@H](C1CCCC1)O[C@@H]2C	8.1	x	x	x	x	x
COc1ccc(-c2noc(CCC(N)=O)n2)cc1OC	0.1	u	2.0	-8.4	22164*	-4.2
O=C(CSc1nnc(-c2cccnc2)n1Cc1ccco1)Nc1cc(Cl)ccc1F	-0.4	x	x	x	x	x
O=C1c2ccccc2C(=O)N1CCc1nc(-c2ccncc2)no1	-0.2	2.3	0.7	2.0	19470*	-8.3
Cc1cccc(CCNC(=O)c2ccc(Sc3ccccc3Cl)c([N+](=O)[O-])c2)c1	15.5	x	x	x	x	x
O=C(CNCc1ccccc1Cl)Nc1ccc2c(c1)OCCO2	-15.3	-0.5	4.3	-20.1	6224	-6.5
COC(=O)[C@]12CCCCC=C1N(Cc1ccc(OC)cc1)C(=O)[C@@H]2CC(=O)NCc1ccc(C)o1	5.5	x	x	x	x	x
CCN(CC)C(=O)CSc1nnc([C@@H](NC(=O)OC(C)(C)C)C(C)C)o1	-6.9	-2.7	-1.5	-2.8	17771*	0.7
CC(C)C(=O)Nc1nnn(C)n1	4.7	1.2	-0.1	1.4	22504*	-1.9
Cc1ccc(-c2cc(C(=O)NN=Cc3cccc(Oc4ccccc4)c3)[nH]n2)cc1C	7.5	x	x	x	x	x
CC1=CC(C)(C)N(C(=O)CSc2nnc(C)s2)c2ccc(C)cc21	16.8	0.0	1.2	-10.5	10646	2.6
Cc1ccc2nc(SCC(=O)c3cc(C)n(C)c3C)[nH]c2c1	10.2	-0.5	2.6	2.3	2270	-4.5
COc1cc(/C=C2\SC(=S)N(CCC(=O)N3CCCCC3)C2=O)cc(OC)c1OC	10.9	30.2*	2.2	17.8	5345	28.0
O=C(NCC1CCCO1)c1cccc(Br)c1 (stereo unspecified)	-4.2	u	-5.0	-1.6	16290*	1.6
Cc1ccc(C(=O)NCCN2C(=O)C3C4C=CC(C4)C3C2=O)cc1 (stereo unspecified)	-2.6	x	x	x	x	x

Screening data deposited in PubChem BioAssay by several laboratories.
